Structures can show the parent of a compound that is named as a salt. Among all 1,200 compounds or so, about 50 (4%) showed activity. Cut-off read from the data, not from the text of the source: all actives reach 1.3 or more but so do some inactives. Many of the other results were omitted from the sample, so actives are more common in it than they were.
What follows are compounds tested on Lgr5 (MarsCy1-Lgr5-EGFP, U2OS) (assay: cell-surface Lgr5 expression (SCi1 fluorescence, background-subtracted) relative to WT DMSO (fold of DMSO control); higher = more Lgr5 at the plasma membrane, active = hit call of the paper). Details: U2OS MarsCy1-Lgr5-EGFP stable; treatment time: overnight; 16 µM; library: Johns Hopkins Clinical Compound Library.
With `CC(=O)SCC(Cc1ccccc1)C(=O)NCC(=O)OCc1ccccc1` (centres undefined) [Racecadotril] the “cell-surface Lgr5 expression” value was 1.24 (inactive).
For `N.O=C(O)CC(O)(CC(=O)O)C(=O)O.[Fe+3]` [Ferric ammonium citrate], the “cell-surface Lgr5 expression” value was 1.06 (inactive).
In the case of `N=C(N)N` [Guanidine hydrochloride], the “cell-surface Lgr5 expression” value is reported as 0.767 (inactive).
In the case of `O.O.O.O.O.O.O.O=S(=O)([O-])[O-].[Mg+2]` [Magnesium sulfate], the “cell-surface Lgr5 expression” value is reported as 1.04 (inactive).
In the case of `C=CC1=C(C(=O)O)N2C(=O)[C@@H](NC(=O)/C(=N\O)c3csc(N)n3)[C@H]2SC1` [Cefdinir], the “cell-surface Lgr5 expression” value is reported as 1.06 (inactive).
`O=C(O[C@@H]1Cc2c(O)cc(O)cc2O[C@@H]1c1ccc(O)c(O)c1)c1cc(O)c(O)c(O)c1` [Epicatechin gallate (-)] was tested, and the “cell-surface Lgr5 expression” value was 1.14 (inactive).
`NCCc1ccc(O)c(O)c1` [Dopamine (3-Hydroxytyramine hydrochloride)] was tested, and the “cell-surface Lgr5 expression” value was 1.51 (active).
In the case of `NCCc1ccc(O)c(O)c1` [3-hydroxytyramine (Dopamine)], the “cell-surface Lgr5 expression” value is reported as 1.43 (active).
For `N[C@@H](Cc1ccc(O)c(O)c1)C(=O)O` [Levodopa (L-beta-3,4-Dihydroxyphenylananine)], the “cell-surface Lgr5 expression” value was 0.449 (inactive).
With `C[C@](N)(Cc1ccc(O)c(O)c1)C(=O)O` [Methyl-DOPA (alpha-methyl-L-beta-3,4-dihydroxyphenylalanine)] the “cell-surface Lgr5 expression” value was 0.929 (inactive).
`CC(=O)N[C@@H](CCC(N)=O)C(=O)O` [Aceglutamide (N-acetyl-L-glutamine)] was tested, and the “cell-surface Lgr5 expression” value was 1.2 (inactive).
In the case of `CN1CC(O)C2=C/C(=N/NC(N)=O)C(=O)C=C21` (centres undefined) [Carbazochrome (Adrenochrome semicarbazone)], the “cell-surface Lgr5 expression” value is reported as 1.16 (inactive).
In the case of `Cc1cc(N)c2ccccc2c1O` [Vitamin K5 hydrochloride], the “cell-surface Lgr5 expression” value is reported as 0.778 (inactive).
With `O=P([O-])(O)O.[K+]` [Potassium phosphate monobasic] the “cell-surface Lgr5 expression” value was 1.24 (inactive).
With `C[C@@H]1C[C@H]2[C@@H]3C[C@H](F)C4=CC(=O)C=C[C@]4(C)[C@@]3(F)[C@@H](O)C[C@]2(C)[C@@]1(O)C(=O)CO` [Flumethasone] the “cell-surface Lgr5 expression” value was 1.48 (active).
In the case of `C[C@@H]1C[C@H]2[C@@H]3C[C@H](F)C4=CC(=O)C=C[C@]4(C)[C@@]3(F)[C@@H](O)C[C@]2(C)[C@@]1(O)C(=O)COC(=O)C(C)(C)C` [Flumethasone pivalate], the “cell-surface Lgr5 expression” value is reported as 1.37 (active).
With `[Ca+2].[OH-].[OH-]` [Calcium hydroxide] the “cell-surface Lgr5 expression” value was 1.1 (inactive).
For `O.O=C([O-])CN(CCN(CC(=O)[O-])CC(=O)[O-])CC(=O)[O-].[Ca+2].[Na+].[Na+]`, the “cell-surface Lgr5 expression” value was 1 (inactive).
With `O.O=C([O-])CN(CCN(CC(=O)[O-])CC(=O)[O-])CC(=O)[O-].[Ca+2].[Na+].[Na+]` [Edetate calcium disodium (Calcium disodium versenate)] the “cell-surface Lgr5 expression” value was 0.981 (inactive).
`Cc1cc2nc3ccc(N(C)C)cc3[s+]c2cc1N` [Tolonium chloride (Toluidine blue O)] was tested, and the “cell-surface Lgr5 expression” value was 1.15 (inactive).
In the case of `c1ccc(-c2ccc(C(c3ccccc3)n3ccnc3)cc2)cc1` (centres undefined) [Bifonazole], the “cell-surface Lgr5 expression” value is reported as 1.04 (inactive).
With `[Fe+3].[Fe+3].[O-2].[O-2].[O-2].[O-2].[Zn+2]` [Calamine] the “cell-surface Lgr5 expression” value was 0.886 (inactive).
For `Cc1ncc(CSSCc2cnc(C)c(O)c2CO)c(CO)c1O` [Pyrithioxin], the “cell-surface Lgr5 expression” value was 1.16 (inactive).
With `CN(C)CCOC(C)(c1ccccc1)c1ccc(Cl)cc1` (centres undefined) [Chlorphenoxamine hydrochloride] the “cell-surface Lgr5 expression” value was 1.15 (inactive).
`O=C([O-])C(O)C(O)C(=O)[O-].[K+].[Na+]` (centres undefined) [Potassium sodium tartrate tetrahydrate] was tested, and the “cell-surface Lgr5 expression” value was 1.1 (inactive).
`O=C[C@H](O)[C@@H](O)[C@H](O)[C@H](O)C(=O)[O-].[Na+]` [Sodium glucuronate (D-Glucuronic acid)] was tested, and the “cell-surface Lgr5 expression” value was 1.32 (active).
For `O=CC(O)C(O)C(O)C(O)CO` (centres undefined) [Glucose (D)], the “cell-surface Lgr5 expression” value was 1.02 (inactive).
With `Cc1ccc2c(Br)cc(Br)c(O)c2n1` [Broquinaldol (5,7-dibromo-8-hydroxy-quinaldine)] the “cell-surface Lgr5 expression” value was 1.1 (inactive).
With `Cc1ccc(/C(=C\CN2CCCC2)c2cccc(/C=C/C(=O)O)n2)cc1` [Acrivastine] the “cell-surface Lgr5 expression” value was 1.15 (inactive).
For `N[C@@H](C(=O)N[C@@H]1C(=O)N2C(C(=O)O)=C(Cl)CC[C@H]12)c1ccccc1` [Loracarbef], the “cell-surface Lgr5 expression” value was 0.67 (inactive).
For `CCN(CC)CCOC(=O)c1ccc(N)cc1` [Procaine hydrochloride], the “cell-surface Lgr5 expression” value was 0.937 (inactive).
`CCCCOC(=O)c1ccc(N)cc1` [Butamben (n-butyl p aminobenzoate)] was tested, and the “cell-surface Lgr5 expression” value was 1 (inactive).
In the case of `CCCCN(CCCC)CCCOC(=O)c1ccc(N)cc1` [Butacaine], the “cell-surface Lgr5 expression” value is reported as 1.62 (active).
With `Cc1ncc(COP(=O)(O)O)c(C=O)c1O` [Pyridoxal-5-phosphate] the “cell-surface Lgr5 expression” value was 0.951 (inactive).
With `CCCCn1c(=O)c2c(ncn2CC(C)=O)n(CCCC)c1=O` [Denbufylline] the “cell-surface Lgr5 expression” value was 1.44 (inactive).
`C[C@@H](O[C@H]1OCCN(Cc2n[nH]c(=O)[nH]2)[C@H]1c1ccc(F)cc1)c1cc(C(F)(F)F)cc(C(F)(F)F)c1` [Aprepitant] was tested, and the “cell-surface Lgr5 expression” value was 1.01 (inactive).
For `Cn1c(NCCN(CCO)CCCc2ccc([N+](=O)[O-])cc2)cc(=O)n(C)c1=O` [Nifekalant], the “cell-surface Lgr5 expression” value was 0.923 (inactive).
With `[Cl-].[Cl-].[Cl-].[In+3]` [Indium(III) chloride] the “cell-surface Lgr5 expression” value was 0.736 (inactive).
In the case of `CCN(CC)CC(=O)Nc1c(C)cccc1C` [Lidocaine], the “cell-surface Lgr5 expression” value is reported as 1.19 (inactive).
For `Cc1cccc(C)c1NC(=O)C(C)N` (centres undefined) [Tocainide hydrochloride], the “cell-surface Lgr5 expression” value was 1.07 (inactive).
With `CC[N+](CC)(CC)CC(=O)Nc1c(C)cccc1C` [Lidocaine N-ethyl bromide] the “cell-surface Lgr5 expression” value was 1.39 (active).
For `O[C@@H]1[C@H](O)[C@@H](O)C=C[C@H]1O` [Conduritol], the “cell-surface Lgr5 expression” value was 1.03 (inactive).
In the case of `O=C(O)c1cc(-c2ccccc2)nc2ccccc12` [Cinchophen (2-phenyl 4-quinoline carboxylic acid)], the “cell-surface Lgr5 expression” value is reported as 1.45 (active).
With `Nc1c2ccccc2nc2ccccc12` [Aminacrine (9-Aminoacridine)] the “cell-surface Lgr5 expression” value was 0.26 (inactive).
For `O=C(O)c1ccccc1I` [2-Iodobenzoic acid], the “cell-surface Lgr5 expression” value was 1.04 (inactive).
With `O=C(O)c1cc(O)c(O)c(O)c1` [Gallic acid] the “cell-surface Lgr5 expression” value was 0.979 (inactive).
In the case of `O=C(Nc1ccccc1)c1cc(Cl)ccc1O` [5-Chlorosalicylanilide], the “cell-surface Lgr5 expression” value is reported as 1.12 (inactive).
`COC1=C(OC)C(=O)C(CCCCCCCCCCO)=C(C)C1=O` [Idebenone] was tested, and the “cell-surface Lgr5 expression” value was 1.04 (inactive).
In the case of `CC1(C)S[C@@H]2[C@H](NC(=O)COc3ccccc3)C(=O)N2[C@H]1C(=O)O.CN(C)[C@@H]1C(O)=C(C(=O)NCN2CCN(CCO)CC2)C(=O)[C@@]2(O)C(O)=C3C(=O)c4c(O)cccc4[C@@](C)(O)[C@H]3C[C@@H]12` [Penimepicycline], the “cell-surface Lgr5 expression” value is reported as 0.846 (inactive).
